The nature of assay [1]: inhibitors of TNFa-induced NFkB p65 translocation, primary screen, imaging, HUVEC, MLSMR starter and 10KST1 sets (AID 438;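 active = inhibition above 20% together with a positive visual image hit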;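 note: compound added about 3h40 before a 20 min TNFalpha stimulation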;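 for inhibition: signal is the nuclear over cytoplasmic p65 intensity ratio per well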). The conditions noted are these: HUVEC TNFa-induced p65 nuclear translocation; cell count: measured here: nuclei count (cytotoxicity indicator), at 2.08 µM; inhibition: at 2 µM, stronger effect = higher value, 0% TNFa-plus-vehicle, 100% no-TNFa wells.
A short description of assay [2]: inhibitors of mutant huntingtin aggregation, primary screen, imaging, exon1htt(103Q)mCFP cells, high-content imaging (AID 483;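 active = visual image review flags a hit and inhibition of aggregation exceeds 20%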;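 note: compound exposure lasted 3 days before fixation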;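 for nuclei count: percent of the per-plate median nuclei count of sample wells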). The conditions noted are these: exon1htt(103Q)mCFP cell line, aggregate imaging, at 2 µM; inhibition of aggregation: stronger effect = higher value; nuclei count: measured here: cell count, toxicity.
A short description of assay [3]: inhibitors of E-selectin induction by TNFa, primary screen, imaging, HUVEC, immunofluorescence, MLSMR starter and 10KST1 sets (AID 487;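 active = visually confirmed hit in the image check and inhibition above 20%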;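 for inhibition: signal is fraction of cell area covered by stained E-selectin grains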;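 for nuclei count: 100% = median nuclei count of all wells on the same plate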). The conditions noted are these: HUVEC TNFalpha-induced E-selectin immunofluorescence imaging, at 2 µM; inhibition: stronger effect = higher value; nuclei count: measured here: cell number, toxicity.
For assay [4], the target named is Voltage-gated potassium channel subunit beta-2 (Rattus norvegicus) (UniProt P62483). Nature of the assay: KvBeta enzyme negative modulators, primary screen, biochemical, NADPH fluorescence (AID 622;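 active = fluorescence slope higher than the sample average by over 3 SD, cut at about -0.22 in these data, passing the limit was not always enough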;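 note: slope of raw intensity against log time taken from 70 to 1610 s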). To be noted: recombinant KvBeta, 4-cyanobenzaldehyde reduction, at 10 µM, stronger effect = higher value.
Sequence of Voltage-gated potassium channel subunit beta-2 (Rattus norvegicus) (P62483 whole entry, looked up): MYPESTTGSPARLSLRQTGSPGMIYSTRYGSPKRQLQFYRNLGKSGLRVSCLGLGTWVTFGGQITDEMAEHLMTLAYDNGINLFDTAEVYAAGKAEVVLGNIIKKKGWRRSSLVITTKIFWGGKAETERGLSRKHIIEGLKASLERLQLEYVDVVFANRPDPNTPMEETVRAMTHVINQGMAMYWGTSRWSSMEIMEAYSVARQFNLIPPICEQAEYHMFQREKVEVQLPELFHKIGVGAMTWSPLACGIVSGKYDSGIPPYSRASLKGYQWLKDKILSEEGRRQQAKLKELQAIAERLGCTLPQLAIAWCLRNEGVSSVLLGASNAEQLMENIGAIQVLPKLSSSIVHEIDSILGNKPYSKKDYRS
For assay [5] the target is unchanged. The assay is described as follows: KvBeta positive modulators, primary screen, biochemical, NADPH fluorescence (AID 623;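 active = NADPH fluorescence slope more negative than the mean of all samples by about 3 SD, 99.7% confidence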;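 note: fluorescence intensity change per second fitted from 20 to 320 s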). To be noted: Recombinant KvBeta, NADPH fluorescence decrease slope, 10 min; at 10 µM; stronger effect = lower value.
The target of assay [6] is Alpha-2C adrenergic receptor (Homo sapiens) (UniProt P18825). Nature of the assay: modulators of alpha2C/GIRK thallium flux, primary screen, cell-based, HEK293 alpha2C/GIRK1/2 (AID 624).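 Note: slope of fluorescence ratio to pre-addition baseline per second over 15 to 24 s.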 The conditions noted are these: thallium flux BTC fluorescence, at 10 µM, actives lie on both sides.
Sequence of Alpha-2C adrenergic receptor (Homo sapiens) (P18825 whole entry, looked up): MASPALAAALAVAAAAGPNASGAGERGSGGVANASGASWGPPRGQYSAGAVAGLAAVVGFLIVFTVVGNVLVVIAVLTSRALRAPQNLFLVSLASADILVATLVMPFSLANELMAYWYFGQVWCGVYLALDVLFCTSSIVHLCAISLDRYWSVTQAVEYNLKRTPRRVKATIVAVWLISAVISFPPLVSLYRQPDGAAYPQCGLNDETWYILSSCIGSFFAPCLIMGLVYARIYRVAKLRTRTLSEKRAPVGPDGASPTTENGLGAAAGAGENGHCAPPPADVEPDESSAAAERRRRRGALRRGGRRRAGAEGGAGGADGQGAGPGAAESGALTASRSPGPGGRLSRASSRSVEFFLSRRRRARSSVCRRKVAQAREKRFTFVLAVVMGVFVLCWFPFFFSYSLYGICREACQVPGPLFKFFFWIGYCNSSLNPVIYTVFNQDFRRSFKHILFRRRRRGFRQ
Assay [7] in a line: inhibitors of Sendai virus-induced IRF3 signaling, primary screen, TLR/RLR signaling modifier project, cell-based, Sendai virus stimulus, luciferase, 10K MLSCN set (AID 602276;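 active = inhibition at or above 50% at 10 µM; inactive = inhibition below 50%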;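 note: firefly luciferase from ISG56 promoter only with Renilla not read in this screen; 0% = Sendai virus plus DMSO and 100% = medium plus DMSO without virus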). To be noted: HEK293 RL24 IRF3 luciferase reporter, at 10 µM, stronger effect = higher value.
A short description of assay [8]: inhibitors of poly I:C-induced TLR3 signaling, primary screen, cell-based, poly I:C stimulus, luciferase, 10K MLSCN set (AID 602277;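 active = inhibition of the reporter signal at or above 50%; inactive = inhibition below 50%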). To be noted: HEK293-TLR3 RL24 IRF3 luciferase reporter, at 10 µM, stronger effect = higher value. For orientation: In a reporter assay the amount or activity of a reporter protein is the signal.

SMILES strings stand for the structures. Active and inactive are the calls of the source.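 Rule for the calls, unless noted: active = fluorescence slope after compound addition differing from the mean of all screened samples at 99.7% confidence, in either direction; inactive = the rest.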

By inhibition is commonly meant the change of the read-out against control, counted positive when it falls. As to `CC1(C)Cc2cccc(OCC(=O)O)c2O1`, the cell count in assay [1] is 635. For the same compound, the inhibition was -2.7% (inactive) in assay [1], -111% (inactive) in assay [3], 11.4% (inactive) in assay [7] and 17.1% (inactive) in assay [8]. Also, in assay [2], the inhibition of aggregation is -1% (inactive). In addition, the nuclei count in assay [2] was 100%; in assay [3] it was 108%. For the same compound, the fluorescence slope in assay [4] is -0.423 (inactive). Also, the NADPH fluorescence slope in assay [5] is -2.7e-05 (inactive). Moreover, in assay [6], the slope is 0.00676 (inactive).

On to `Cc1csc(SCCn2c(N3CCCC3)nc3c2c(=O)[nH]c(=O)n3C)n1`, for which the cell count in assay [1] was determined as 445. Besides, the inhibition is 53.9% (active) in assay [1], -26.1% (inactive) in assay [3], 1.74% (inactive) in assay [7] and 16.5% (inactive) in assay [8]. Moreover, in assay [2], the inhibition of aggregation was -7.1% (inactive). Further, the nuclei count in assay [2] is 110%; in assay [3], 127%. In addition, the fluorescence slope in assay [4] was -0.38 (inactive). Besides, the NADPH fluorescence slope in assay [5] was -3.1e-05 (inactive). For the same compound, the slope in assay [6] was 0.00532 (inactive).

On to `COc1cccc(NC(=O)N2CCN(c3cccc(C)c3C)CC2)c1`, for which the cell count in assay [1] stood at 647. Further, the inhibition in assay [1] is -5.2% (inactive); in assay [3], -139% (inactive); in assay [7] it was -24.5% (inactive); in assay [8] it was -55.2% (inactive). Besides, the inhibition of aggregation in assay [2] was -12.7% (inactive). The nuclei count in assay [2] was determined as 75.8%; in assay [3], 93.3%. In addition, the fluorescence slope in assay [4] was -0.455 (inactive). Besides, the NADPH fluorescence slope in assay [5] is -4.9e-05 (inactive). Moreover, the slope in assay [6] is 0.00389 (inactive).

As to `CN(C)CCCNC(=O)c1ccc(CN(c2ccccc2)S(C)(=O)=O)cc1`, the cell count in assay [1] was found to be 641. Further, the inhibition was 1% (inactive) in assay [1], 25.8% (inactive) in assay [3], 8.82% (inactive) in assay [7] and 24.2% (inactive) in assay [8]. Also, in assay [2], the inhibition of aggregation is -1.7% (inactive). Also, the nuclei count is 101% in assay [2] and 84.7% in assay [3]. For the same compound, the fluorescence slope in assay [4] was -0.43 (inactive). In assay [5], the NADPH fluorescence slope was -0.000115 (inactive). Further, the slope in assay [6] was 0.00575 (inactive).

On to `Cc1cc(C(=O)NCCN2CCCCC2C)n(-c2ccccc2)n1` (centres undefined), for which the cell count in assay [1] was 879. For the same compound, the inhibition is 0.6% (inactive) in assay [1], -39.7% (inactive) in assay [3], 1.98% (inactive) in assay [7] and 23.7% (inactive) in assay [8]. For the same compound, in assay [2], the inhibition of aggregation is 11.3% (inactive). In addition, the values for the nuclei count in assay [2] and in assay [3] were 96% and 113%, respectively. Also, the fluorescence slope in assay [4] is -0.552 (inactive). The NADPH fluorescence slope in assay [5] was -4.7e-05 (inactive). Also, the slope in assay [6] was 0.0056 (inactive).

Consider `COc1ccc(-n2c(SCC(=O)N3CCCCC3C)nnc2-c2cccnc2)cc1` (centres undefined), for which the cell count in assay [1] amounted to 584. The inhibition in assay [1] was -12.2% (inactive); in assay [3], -23.2% (inactive); in assay [7] it was 6.12% (inactive); in assay [8] it was 9.8% (inactive). Besides, the inhibition of aggregation in assay [2] is 24.3% (inactive). In addition, the nuclei count in assay [2] came to 93.6%; in assay [3] it was 103%. Further, in assay [4], the fluorescence slope is -0.337 (inactive). In addition, in assay [5], the NADPH fluorescence slope is -5.2e-05 (inactive). Further, in assay [6], the slope is 0.00523 (inactive).

As to `Cc1ccc(C(=O)CSc2n[nH]c(-c3ccco3)n2)cc1C`, the cell count in assay [1] was 397. The inhibition is 0.7% (inactive) in assay [1], 11.3% (inactive) in assay [3], 0.966% (inactive) in assay [7] and 10.8% (inactive) in assay [8]. Besides, the inhibition of aggregation in assay [2] was -8.3% (inactive). For the same compound, the figures for the nuclei count in assay [2] and in assay [3] were 113% and 106%, respectively. Besides, the fluorescence slope in assay [4] was -0.479 (inactive). Also, the NADPH fluorescence slope in assay [5] is 1.8e-05 (inactive). Also, the slope in assay [6] is 0.00302 (inactive).

Take `c1ccc(-c2nnc(CSc3nncs3)o2)cc1`: the cell count in assay [1] came out at 322. In addition, the inhibition is 16.3% (inactive) in assay [1], -49.2% (inactive) in assay [3], -21.1% (inactive) in assay [7] and -78.9% (inactive) in assay [8]. Besides, the inhibition of aggregation in assay [2] is -19% (inactive). Also, the nuclei count in assay [2] was found to be 110%; in assay [3], 106%. In addition, the fluorescence slope in assay [4] was -0.402 (inactive). In addition, the NADPH fluorescence slope in assay [5] was -2e-05 (inactive). The slope in assay [6] was 0.00275 (inactive).

As for `CCOC(=O)N1CCC(N(C(=O)Nc2cccc(OC)c2)C(C)CC)CC1` (centres undefined), in assay [1], the cell count is 534. Besides, the inhibition is -4.4% (inactive) in assay [1], -60.6% (inactive) in assay [3], 12.2% (inactive) in assay [7] and 11.5% (inactive) in assay [8]. Further, in assay [2], the inhibition of aggregation was -16.1% (inactive). The values for the nuclei count in assay [2] and in assay [3] were 44% and 98.9%, respectively. Moreover, in assay [4], the fluorescence slope is -0.513 (inactive). Also, the NADPH fluorescence slope in assay [5] is -3.9e-05 (inactive). Moreover, the slope in assay [6] was 0.00561 (inactive).

Consider `CCCC(=O)Nc1cc(C)c(NC(=O)c2ccccn2)cn1`, for which, in assay [1], the cell count was found to be 418. Also, the inhibition was 13.7% (inactive) in assay [1], -10.2% (inactive) in assay [3], 4.7% (inactive) in assay [7] and 11.8% (inactive) in assay [8]. For the same compound, the inhibition of aggregation in assay [2] was 19.4% (inactive). The nuclei count in assay [2] was found to be 89.7%; in assay [3], 110%. The fluorescence slope in assay [4] is -0.606 (inactive). In addition, the NADPH fluorescence slope in assay [5] was -5.2e-05 (inactive). In assay [6], the slope is 0.007 (inactive).

Take `CCSCCNC(=O)c1cc(-n2cnnc2)ccc1Cl`: the cell count in assay [1] was determined as 685. The inhibition in assay [1] is 1.3% (inactive); in assay [3], 24.9% (inactive); in assay [7], 16.3% (inactive); in assay [8], 20.3% (inactive). The inhibition of aggregation in assay [2] was -2.3% (inactive). Also, the nuclei count was found to be 97.1% in assay [2] and 89.9% in assay [3]. Also, in assay [4], the fluorescence slope is -0.633 (inactive). Besides, in assay [5], the NADPH fluorescence slope was -9.8e-06 (inactive). Moreover, the slope in assay [6] is 0.0037 (inactive).

Consider `Cc1ccc(S(=O)(=O)C2(C(=O)Nc3nccs3)CC2)cc1`, for which the cell count in assay [1] amounted to 584. For the same compound, the inhibition in assay [1] was 6.5% (inactive); in assay [3], -69.3% (inactive); in assay [7], 13% (inactive); in assay [8], 32.7% (inactive). Besides, the inhibition of aggregation in assay [2] is 0% (inactive). Besides, the values for the nuclei count in assay [2] and in assay [3] were 95.6% and 103%, respectively. For the same compound, the fluorescence slope in assay [4] was -0.586 (inactive). The NADPH fluorescence slope in assay [5] is -2.1e-05 (inactive). Moreover, in assay [6], the slope was 0.00637 (inactive).

As for `CCOC(=O)N1CCN(C(=O)c2n[nH]c(=O)c3ccccc23)CC1`, in assay [1], the cell count is 515. The inhibition in assay [1] is -9.4% (inactive); in assay [3], -37.5% (inactive); in assay [7], -11.6% (inactive); in assay [8] it was -3.48% (inactive). For the same compound, the inhibition of aggregation in assay [2] was -7.2% (inactive). The nuclei count in assay [2] amounted to 107%; in assay [3], 80.9%. For the same compound, in assay [4], the fluorescence slope was -0.591 (inactive). Besides, in assay [5], the NADPH fluorescence slope was -2.8e-05 (inactive). Moreover, the slope in assay [6] was 0.00361 (inactive).

As to `COCCn1c(C23CC4CC(CC(C4)C2)C3)n[nH]c1=S`, the cell count in assay [1] was 866. Besides, the inhibition in assay [1] was 3.6% (inactive); in assay [3], -91.1% (inactive); in assay [7], 14.6% (inactive); in assay [8] it was 42.9% (inactive). Further, in assay [2], the inhibition of aggregation is -13.1% (inactive). Besides, the figures for the nuclei count in assay [2] and in assay [3] were 106% and 129%, respectively. The fluorescence slope in assay [4] was -0.44 (inactive). For the same compound, the NADPH fluorescence slope in assay [5] was -2.3e-05 (inactive). Besides, the slope in assay [6] is 0.00347 (inactive).
